# Assay results as given in PubChem BioAssay AID590 (National Center for Advancing Translational Sciences (NCATS), 2007).
# About 6,500 (11%) of roughly 59,000 compounds were called active. Roughly 15% stayed inconclusive and do not appear here. No stated cut-off is given here; in the data, active means max dye-equivalent concentration above about 10 nM; inconclusive means mostly about 1.1 nM to 9.6 nM; inactive means weaker than that. Shown is part of a subset that was picked to be rich in actives.
# Experiment: qHTS Assay for Spectroscopic Profiling in A350 Spectral Region
# Conditions: Compound autofluorescence, 340/450 nm, Alexa 350 dye-equivalents; hits give high values
row,SMILES,max dye-equivalent concentration
1,COC(=O)c1ccc(CSc2nncn2C)cc1,inactive
2,COc1cc(-c2nn3c(-c4cccc(C)c4)nnc3s2)cc(OC)c1OC,2600 nM (active)
3,CCCCOC(=O)c1[nH]c(C)c(C(=O)OC)c1C,450 nM (active)
4,CCOC(=O)N1CCN(C(=O)c2ccc(S(=O)(=O)c3ccc(C)cc3)c(NC(C)=O)c2)CC1,inactive
5,N#Cc1c(N)n(CCOC(=O)c2ccc(Cl)cc2)c2nc3ccccc3nc12,610 nM (active)
6,CCn1c(COc2cccc(OC)c2)nnc1SCC(=O)N1CCOCC1,inactive
7,CC(N)=NCc1cccc(CN)c1,inactive
8,COC(=O)c1c(NC(=O)CSc2nc3c(c(=O)n(C)c(=O)n3C)n2C(C)C)sc(C)c1C,inactive
9,COCc1nc2ccccc2n1Cc1ccccc1Br,inactive
10,CCOc1cc2[nH]c(=S)n(CCCN3CCCC3=O)c(=O)c2cc1OCC,inactive
11,CCOc1ccc(C(C)C)cc1S(=O)(=O)n1nc(C)cc1C,inactive
12,Cc1ccccc1NC(=O)CNc1ccccc1N1CCCCC1,inactive
13,O=C(Oc1ccc2c(c1)CN(Cc1ccccc1)CO2)c1ccccc1,inactive
14,O=C(Nc1nc2cc3c(cc2s1)OCCO3)c1cccc(S(=O)(=O)N2CCOCC2)c1,15 nM (active)
15,O=c1[nH]c(-c2cccs2)nc2ccccc12,inactive
16,Cn1c(=S)c2[nH]c(SCCCc3ccccc3)nc2n(C)c1=O,12 nM (active)
17,COc1cc(C(=O)Nc2nccs2)cc(OC)c1OC,inactive
18,CC(Cc1cccs1)NC(=O)NC1CCCCC1 (configuration not stated),inactive
19,CSc1ccc(S(=O)(=O)Nc2cccc(F)c2)cc1,inactive
20,O=C(CCCCn1c(=O)[nH]c2ccccc2c1=O)NCc1ccc2c(c1)OCO2,inactive
21,COC(=O)Cn1cc(C(=O)c2cccs2)c2ccccc21,inactive
22,O=C1CCC(C(=O)Nc2ccc(OC(F)F)cc2)N1 (configuration not stated),22 nM (active)
23,COc1ccc2c(=O)cc(-c3ccccc3)oc2c1O,inactive

row,SMILES,max dye-equivalent concentration
1,O=c1c(-c2cc(F)cc(F)c2)nc2cnc(Oc3ccccc3)nc2n1C[C@H]1CCCO1,15 nM (active)
2,COc1ccc(N2C(=O)CCC(C(=O)N(C)C3CCCCC3)C2c2ccc(OC)c(OC)c2)cc1 (configuration not stated),inactive
3,N=c1c2c3c(sc2ncn1CCCN1CCOCC1)CCCCC3,inactive
4,COc1ccc(-c2nc3n(c2Br)CCC3)cc1,inactive
5,CC(=O)Nc1ccc(S(=O)(=O)Nc2cccc(NC(=O)C(C)(C)C)c2)cc1,inactive
6,COc1ccc(-c2ccnc(SCC(=O)N3CCOCC3)n2)cc1,100 nM (active)
7,c1ccc2sc(SCCSc3nc4ccccc4s3)nc2c1,inactive
8,Cc1cc(C)c2c(c1)cc(C)c1nnc(SCC(=O)Nc3cc(C)on3)n12,inactive
9,CN(C(=O)c1ccno1)c1nnc(-c2cccnc2)s1,inactive
10,CCOC(=O)N1CCC(NC(=O)C(C)n2c3ccccc3c3cnn(C)c(=O)c32)CC1 (configuration not stated),inactive
11,CCC(=O)Nc1ccc2c(c1)nc(CCN1CCN(C)CC1)n2C,inactive
12,COc1ccc(CCNC(=O)C2CCN(c3nn4c(=O)cc(C)nc4s3)CC2)cc1OC,inactive
13,COc1ccc(C2C(C(=O)N3CCN(c4ccc(OC)cc4)CC3)c3ccccc3C(=O)N2C)cc1 (configuration not stated),inactive
14,CN1CCN(CC(=O)C23CC4CC(CC(C4)C2)C3)CC1,inactive
15,COc1ccc(Cc2nnc(NC(=O)Cc3cccs3)s2)cc1,inactive
16,CC(C)(C)c1nc(NCC2CCCO2)c2nnn(Cc3ccccc3)c2n1 (configuration not stated),inactive
17,CC(=O)c1ccc(N2C(=NC(=O)C(C)C)SC3CS(=O)(=O)CC32)cc1 (configuration not stated),inactive
18,CCOC(=O)C1CCN(C(=O)CSc2cc(=O)n(C)c3ccccc23)CC1,inactive
19,CCSC1=C(C#N)C(=O)n2c1cc1c2CCCC1,inactive
20,N#CNC1=NCN(CCc2ccccc2)CN1,inactive
21,COc1ccccc1CNC(=O)C1CCN(S(C)(=O)=O)CC1,inactive
22,CCOC(=O)CCc1c(C)c(C#N)c2[nH]c3ccccc3n2c1=O,5400 nM (active)
23,N#Cc1ccccc1-c1ccc2ncnc(NCc3cccnc3)c2c1,inactive

row,SMILES,max dye-equivalent concentration
1,COc1cc(C2C3C(=O)N(c4ccccc4)C(=O)C3ON2c2ccccc2)ccc1O (configuration not stated),inactive
2,Cc1nc(C)c(C(=O)Nc2ccc(C)c(F)c2)o1,inactive
3,CCOC(=O)c1oc2ccccc2c1NC(=O)c1cccs1,21 nM (active)
4,O=S(=O)(NCc1ccc2c(c1)OCO2)c1cccc2nsnc12,inactive
5,O=S(=O)(c1ccccc1)N1CCC2(CC1)CN(Cc1nccs1)C2,inactive
6,Cc1cccc2cc(CN(Cc3ccc4c(c3)OCO4)Cc3nnnn3C3CCCC3)c(=O)[nH]c12,inactive
7,CC(=O)Nc1ccn(Cc2c(F)cccc2Cl)n1,inactive
8,O=C(Nc1c(-c2ccccc2)nc2c(Br)cc(Br)cn12)c1ccco1,inactive
9,O=C1CCC(=O)N1CCOP1(=O)COc2ccccc2OC1,inactive
10,Cc1cccn2c(=O)c3cc(C(=O)NCc4ccccn4)n(C)c3nc12,170 nM (active)
11,CC(=O)NCCc1ccc(S(=O)(=O)N(C)C2CCS(=O)(=O)C2)cc1 (configuration not stated),inactive
12,Cc1nc(N2CCCC2C(=O)O)c2oc3ccccc3c2n1 (configuration not stated),inactive
13,Fc1ccc(-c2nnc3sc(-c4ccc5c(c4)OCO5)nn23)cc1,36 nM (active)
14,CCOc1ccc(NC(=O)CC2NCCNC2=O)cc1 (configuration not stated),inactive
15,CCOc1ccc2cc(C#N)c(SCC(=O)OC)nc2c1,31 nM (active)
16,COc1ccc(/C(O)=C2/C(=O)C(=O)N(CCCN(C)C)C2c2ccccc2)cc1OC (configuration not stated),inactive
17,CS(=O)(=O)N(CC(=O)N1CCN(Cc2ccc3c(c2)OCO3)CC1)c1ccc2c(c1)OCO2,inactive
18,Cn1cccc1C(=O)N1CCC2(CC1)CN(c1cccc(-c3ccccc3)c1)C2,inactive
19,CN(C)CCCn1c(N)c(C#N)c2nc(C#N)c(C#N)nc21,620 nM (active)
20,Nc1ccc(-c2nnc(-c3ccc(-c4ccccc4)cc3)o2)cc1,300 nM (active)
21,CC1(C)CC(=O)c2sc(N)nc2C1,inactive
